{
  "source": "PubChem BioAssay AID1029",
  "about": "(Sanford-Burnham Center for Chemical Genomics, 2008)",
  "note": "Among all 110,000 compounds or so, about 80 (0.07%) were called active. The sample holds actives, similar compounds and a random draw of the others, so the mix is not that of the screen. A number with no mark means an inactive call.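 Rule for the calls: active = inhibition above the mean of the plate negative controls plus 5 SD (cut at about 13% in these data); inactive = the rest.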",
  "data": [
    {"assay": "blockers of IgG-bead uptake by macrophages – imaging, J774A.1 cells, IgG beads, primary screen (AID 1029);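 note: phagocytic index as fraction of beads internalized from green versus red external bead signal; plate controls were DMSO negative control for no effect and cytochalasin-D positive control for full effect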", "conditions": "J774A.1 macrophage IgG-bead phagocytosis, at 5 µM, active compounds read high", "values": [
      {"smiles": "COc1ccc(N2C(=O)C(O)C2c2ccc(C)cc2)cc1", "note": "(centres undefined)", "inhibition": "-1.93%"},
      {"smiles": "Cc1cc(Cl)ccc1OCCCC(=O)NCc1ccncc1", "inhibition": "1.98%"},
      {"smiles": "COc1ccc(NC(=S)NCc2cccs2)c(OC)c1", "inhibition": "0.55%"},
      {"smiles": "CC(=O)c1c(N2CCN(c3ccc(F)cc3)CC2)nc(=S)n(-c2ccccc2)c1C", "inhibition": "-2.05%"},
      {"smiles": "O=C(Cn1cc(C(F)(F)F)ccc1=O)N/N=C/c1ccc(Cl)cc1Cl", "inhibition": "-1.82%"},
      {"smiles": "CCCCCNC(=O)c1cccnc1SCC(=O)Nc1ccccc1OC", "inhibition": "-7.81%"},
      {"smiles": "COc1ccccc1-c1nnc(NC(=O)c2ccc3ncsc3c2)o1", "inhibition": "-6.06%"},
      {"smiles": "CCc1ccc(-c2cc(C(=O)NN3CCN(C)CC3)c3ccccc3n2)cc1", "inhibition": "-2.84%"},
      {"smiles": "O=C(NN1C(=O)C2C3C=CC(O3)C2C1=O)c1ccncc1", "note": "(centres undefined)", "inhibition": "-4.03%"},
      {"smiles": "O=C(Nc1ccccc1)/C(=C/c1ccc([N+](=O)[O-])cc1)NC(=O)c1ccccc1", "inhibition": "-6.22%"},
      {"smiles": "Cc1cccc(-c2nc3ccccc3c(=O)n2NC(=O)Cc2ccc(Cl)cc2)c1", "inhibition": "-9.34%"},
      {"smiles": "CNC(=S)N/N=C/c1ccc(OCc2ccccc2)c(Br)c1", "inhibition": "-0.67%"},
      {"smiles": "COCCNc1nc(N)c([N+](=O)[O-])c(NCCO)n1", "inhibition": "-3.97%"},
      {"smiles": "CCC(NC(=O)c1ccccc1NC(=O)c1ccccc1)C(=O)NNC(=O)CSc1nc2ccccc2o1", "note": "(centres undefined)", "inhibition": "-1.59%"},
      {"smiles": "O=C(/C=C/c1cccc([N+](=O)[O-])c1)NCCSCc1ccco1", "inhibition": "6.74%"},
      {"smiles": "COC(=O)c1ccccc1NC(=S)NC(=O)c1ccccc1F", "inhibition": "-2.31%"},
      {"smiles": "COC(=O)/C(=C1\\Oc2ccc(C(C)(C)C)cc2S1)C(F)(F)F", "inhibition": "7.86%"},
      {"smiles": "CC(=O)c1c(C)n([O-])c2ccccc2[n+]1=O", "inhibition": "79.2% (active)"},
      {"smiles": "Cc1cccc(NC(=S)N(CCN(C)C)C(C)c2ccco2)c1", "note": "(centres undefined)", "inhibition": "-6.2%"},
      {"smiles": "COCC(=O)Nc1cc(C(=O)OC)cc(C(=O)OC)c1", "inhibition": "-2.4%"},
      {"smiles": "COc1cc(/C=N/O)ccc1OCc1ccc([N+](=O)[O-])cc1", "inhibition": "0.55%"},
      {"smiles": "CCCCCC(=O)Nc1ccc(S(=O)(=O)Nc2ccc(Cl)nn2)cc1", "inhibition": "-11.6%"},
      {"smiles": "Cc1ccc(C(=O)/C=C/Nc2ccc(S(=O)(=O)Nc3onc(C)c3C)cc2)cc1", "inhibition": "4.08%"},
      {"smiles": "CCCNC(=O)NC(=O)COC(=O)CC(NC(N)=O)c1ccc(Cl)cc1", "note": "(centres undefined)", "inhibition": "-1.97%"},
      {"smiles": "Cc1scc(C(=O)NNC(=S)NCc2ccccc2)c1C", "inhibition": "-4.2%"},
      {"smiles": "COC(C(=O)NCc1ccccc1C)c1ccccc1", "note": "(centres undefined)", "inhibition": "-6.05%"},
      {"smiles": "COc1ccc(C2CC(c3ccccc3)=NN2C(=O)CSc2nccc(=O)[nH]2)cc1", "note": "(centres undefined)", "inhibition": "-11.3%"},
      {"smiles": "CCS(=O)(=O)N1Cc2ccccc2CC1C(=O)Nc1nc2ccc(F)cc2s1", "note": "(centres undefined)", "inhibition": "7.2%"},
      {"smiles": "O=C(CNS(=O)(=O)c1ccccc1)NCC(=O)OCc1ccccc1F", "inhibition": "-3.58%"},
      {"smiles": "Cc1ccc(Sc2ccncc2S(N)(=O)=O)cc1", "inhibition": "-3.16%"},
      {"smiles": "CC(=O)Nc1ccc(S(=O)(=O)NC2(C(F)(F)F)C(=O)Nc3c2c(=O)[nH]c(=O)n3Cc2ccccc2)cc1", "note": "(centres undefined)", "inhibition": "-1.92%"},
      {"smiles": "Cc1cc(F)ccc1S(=O)(=O)Nc1ncnc2scc(-c3ccc(F)cc3)c12", "inhibition": "0.71%"},
      {"smiles": "CN(C)C(CNC(=O)c1ccc(S(=O)(=O)NCc2ccco2)cc1)c1ccccc1", "note": "(centres undefined)", "inhibition": "-2.95%"},
      {"smiles": "C/C(=N\\N1CCN(Cc2ccc(C)cc2)CC1)c1ccco1", "inhibition": "-3.06%"},
      {"smiles": "CCC1C=C(c2ccccc2)C=CN=C1N(CC)CC", "note": "(centres undefined)", "inhibition": "-1.57%"},
      {"smiles": "S=C(NCCc1ccccc1)NCC1CCCO1", "note": "(centres undefined)", "inhibition": "2.03%"},
      {"smiles": "O=C(O)c1cccc(N2C(=O)Nc3ccccc3N2O)c1", "inhibition": "-9.86%"},
      {"smiles": "CCc1ccc(C2C(C#N)=C(N)N(N(C)C)C3=C2C(=O)CCC3)s1", "note": "(centres undefined)", "inhibition": "-3.98%"},
      {"smiles": "O=C1OC(OC(=O)c2ccccc2Br)C(N2CCOCC2)=C1Cl", "note": "(centres undefined)", "inhibition": "-11.1%"},
      {"smiles": "COc1cccc(NC(=S)NCc2ccco2)c1", "inhibition": "-4.01%"},
      {"smiles": "CCc1cccc(NC(=O)CCC(=O)O)c1", "inhibition": "-2.13%"},
      {"smiles": "Cc1ccccc1C1=NC(C(F)(F)F)(C(F)(F)F)c2c(n(-c3ccc(F)cc3)c(=O)[nH]c2=O)N1", "inhibition": "-2.94%"},
      {"smiles": "Cc1ccc(NC(=O)COC(=O)CCc2nc3ccccc3n2-c2ccccc2)c(C)c1", "inhibition": "-9.97%"},
      {"smiles": "O=C(O)c1ccc2c(c1)C(=O)N(NC(=O)c1ccc(O)cc1)C2=O", "inhibition": "-5.14%"},
      {"smiles": "COc1ccc(NC(=S)NC2CCS(=O)(=O)C2)cc1", "note": "(centres undefined)", "inhibition": "-3.06%"},
      {"smiles": "O=C(N/N=C/c1coc2ccccc2c1=O)c1cc2ccccc2o1", "inhibition": "-4.52%"},
      {"smiles": "CC(C)C(=O)Nc1ccc(C(=O)NNC(=O)c2cccs2)cc1", "inhibition": "-0.44%"},
      {"smiles": "CCCCC(=O)Nc1ccc(C(=O)Nc2cc(C(F)(F)F)ccc2Cl)cc1", "inhibition": "-2.66%"},
      {"smiles": "O=C(c1cccs1)n1nc(NCc2ccccc2)nc1NCc1ccccc1", "inhibition": "-7.68%"},
      {"smiles": "O=C(c1cncc(Br)c1)N1CCN(c2ccc([N+](=O)[O-])cc2)CC1", "inhibition": "1%"},
      {"smiles": "Cc1cc(C(=O)NNC(=S)NC(C)c2ccccc2)cs1", "note": "(centres undefined)", "inhibition": "-2.01%"},
      {"smiles": "O=C(/C=C/NCc1ccc(F)cc1)c1ccccc1", "inhibition": "-1.23%"},
      {"smiles": "O=C(CN1C(=O)/C(=C\\c2ccccc2F)SC1=S)Nc1nc2ccccc2s1", "inhibition": "-11.3%"},
      {"smiles": "Cc1ccc(C)c(NC(=O)CCC(=O)NNC(=O)c2cccs2)c1", "inhibition": "1.58%"}
    ]}
  ]
}
